From PubChem
The list is not random: actives were taken first. Their share in the collection is about 8.2%.
KB-V1 MDR tox: qHTS assay for MDR1-selective chemotherapeutics: Primary screen using the drug-selected MDR subline cells KB-V1. KB-V1 MDR cells viability, CellTiter-Glo, 72 h. Potency, µM (series often up to 46.1 µM), usual class: cytotoxic. 400,000 compounds, 3.4% hits. AID 1347076, 2019; note: nearly all actives have a fitted effect of over 60% in size
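Drug-selected KB-V1 cells, grown in DMEM lacking phenol red with 10% FBS, receive compound titrations; after three days at 37 degrees C, surviving cell ATP is quantified by CellTiter-Glo luminescence and responses normalized and curve-fitted.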
KB-3-1 cytotox: qHTS assay for MDR1-selective chemotherapeutics: Primary screen using the parental adenocarcinoma cell KB-3-1; Potency, µM (doses to about 46.1 µM), hits mostly cytotoxic; 400,000 compounds, 1.4% hits; KB-3-1 viability, CellTiter-Glo ATP luminescence, 72 h; note: nearly all actives have a fitted effect of over 60% in size
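Luminescent ATP read-out (CellTiter-Glo) measures survival of drug-naive KB-3-1 cells after 72 h compound exposure at 37 °C. Titration series was screened from lowest to highest concentration, with DMSO vehicle plates as background controls.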
SW480 rereplic: A quantitative high throughput screen for small molecules that induce DNA re-replication in SW480 colon adenocarcinoma cells; SW480 DNA re-replication, Hoechst DNA content imaging, 48 h; Potency, µM (highest dose often 46.1 µM), most hits filed as activators; 340,000 compounds, 1.8% hits; AID 624297, 2012; note: nearly all actives have a fitted effect of over 55% in size
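Image-based read-out: total Hoechst fluorescence of nuclei (405 nm excitation, 500-530 nm emission), with hits raising the fraction of high-intensity nuclei. SW480 colon cells incubated 48 hr with compounds at 37 C.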
ELG1 DNA repair: qHTS screen for small molecules that inhibit ELG1-dependent DNA repair in human embryonic kidney (HEK293T) cells expressing luciferase-tagged ELG1; HEK293T ELG1-luciferase reporter, luminescence, 16 h; DNA damage induced by 5-fluorouridine; Potency, µM (series often up to 46.1 µM), most hits filed as inhibitors; 330,000 compounds, 2.3% hits; AID 504467, 2011; note: nearly all actives have a fitted effect of over 55% in size
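5-Fluorouridine DNA damage + compound/DMSO, 2,000 cells/well, 16 h, 37 °C/5% CO2. ONE-Glo, 30 min RT, luminescence. Readout = decrease in reporter signal.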
MCF10A rereplic: A quantitative high throughput screen for small molecules that induce DNA re-replication in MCF 10a normal breast cells; MCF 10A DNA re-replication, Hoechst nuclear intensity, 48 h; Potency, µM (top dose mostly 46.1 µM), most hits filed as activators; 350,000 compounds, 2.9% hits; AID 624296, 2012; note: nearly all actives have a fitted effect of over 50% in size
Numbers stand for hits; n = inactive; u = inconclusive; x = no result given; ! = a repeat was not active; [ ] = dose if it differs, or a comment. Calls come from the whole dose curve; as a rule, active = well fitted curve in the direction sought with a large enough effect; inconclusive = small, poorly fitted or top-dose-only effect, or another doubt; inactive = no such curve, though single readings can be large; an effect the other way counts as inactive or inconclusive.

SMILES	KB-V1 MDR tox	KB-3-1 cytotox	SW480 rereplic	ELG1 DNA repair	MCF10A rereplic
CCCN(CCC)CCCNC(=O)c1cc2c(=O)n(CC)c3ccccc3c2s1	u	23.1µM	u	u	u
CSc1cccc(NC(=O)c2ccc(CN3CCc4ccccc4C3)cc2)c1	u	u	u	n	u
COc1ccc(NCc2cccn2-c2nnc(N3CCCCC3)s2)cc1OC	n	n	x	x	x
C=CC[C@@H]1C=C[C@H](O/N=C/c2ccc(C(=O)N3[C@H](c4ccc(C)cc4)[C@@H](C)CC[C@H]3C(=O)OC)cc2)[C@@H](CO)O1	x	x	u	18.4µM	u
Cc1nc(-c2ccc(F)cc2)c(CC(=O)N(C)CC(=O)Nc2ccc(F)cc2)s1	n	n	n	n	n
CCn1c(=O)cc(OCC(=O)Nc2nc(C)cs2)c2ccccc21	n	n	n	u	n
COc1ccccc1Nc1nnc(SCC(=O)NC(=O)Nc2ccc3c(c2)OCCO3)s1	n	n	n	n	21µM
COc1ccc(Cl)cc1NC(=O)CN(C)CC(=O)Nc1cc(OC)c(OC)c(OC)c1	n	4.6µM	u	18µM	u
O=C(NC1CCN(Cc2ccccc2)CC1)c1cccc(S(=O)(=O)Nc2ccc(F)cc2)c1	n	u	n	n	u
NC(CSCc1cccc(Br)c1)C(=O)O (centres undefined)	n	n	n	n	n
CCc1nnc(NC(=O)c2oc3ccc(Br)cc3c2C)s1	n	n	n	u	20.6µM
COc1ccc2c(c1)C(=NN)c1cc(OC)ccc1-2	10.3µM	n	n	n	n
CCOC(=O)c1ccc(Oc2cn[nH]c2-c2ccc(O)cc2O)cc1	n	23µM	n	u	u
Clc1ccc2nc(-c3ccc(Br)s3)cn2c1	18µM	n	n	u	n
O=C(N/N=C/c1ccc(F)cc1)c1cc(-c2ccc3c(c2)OCO3)n[nH]1	n	n	n	n	29µM
Nc1ccc2nc(-c3ccccc3)sc2c1	u	16µM	u	x	26µM
COc1ccc(NC(=O)c2cccc(OC(F)F)c2)cc1Cl	15µM	n	n	u	n
CNC[C@@H](CC1CCCCC1)NC[C@H](CC(C)C)NCCc1cccc(C(F)(F)F)c1	u	u	u	u	7.31µM
CC(C)c1ccc(OCC(=O)NCC(c2ccc(Cl)cc2)N2CCOCC2)cc1 (centres undefined)	n	n	x	x	x
C=Cc1c(C)c2cc3nc(cc4[nH]c(cc5nc(cc1[nH]2)C(C)=C5CCC(=O)O)c(CCC(=O)OC)c4C)[C@@]1(C)C3=CC=C(C(=O)OC)[C@H]1C(=O)OC (tested in a mixture with another compound)	x	x	n	x	n
O=C(CN1CCN(Cc2ccccc2F)CC1)Nc1ccccc1Cl	n	n	n	10µM	n
CCOC(=O)CN1C(=O)/C(=C/c2c(F)cccc2Cl)Oc2ccccc21	n	u	u	n	21µM
COC(=O)C1CCCN1C(=O)C12CC3CC(CC(C3)C1)C2 (centres undefined)	n	n	n	n	n
Cc1nn(-c2ccccn2)c2c1C(c1c(F)cccc1Cl)C1=C(N2)c2ccccc2C1=O (centres undefined)	x	x	n	14.6µM	n
CCc1ccc(NC(=S)N2CCC(NC(=O)c3ccccc3OC)CC2)cc1	n	n	n	n	n
SMILES	KB-V1 MDR tox	KB-3-1 cytotox	SW480 rereplic	ELG1 DNA repair	MCF10A rereplic
CCOC(=O)c1cnc(-n2nc(C)cc2C)nc1NC1CCCCC1	8.2µM	u	u	n	20.6µM
OC(COCC1CC=CCC1)Cn1cnc2ccccc21 (centres undefined)	n	n	n	n	n
Cc1c(Cl)ccc2c(C(=O)Nc3cc(C(C)(C)C)on3)cc(-c3ccccn3)nc12	n	u	u	n	u
CN(C)S(=O)(=O)c1cccc(NC(=O)Cc2ccc(-c3ccccc3)cc2)c1	u	u	n	n	u
CC(=O)Nc1nonc1-c1nnc(SCc2ccccc2F)n1C	n	n	x	x	x
COc1cc(-c2nc3ccccn3c2NCc2ccccc2)ccc1SC1CCCCC1	u	u	n	u	25.9µM
Cc1cc(C)nc(SCC(=O)Nc2ccccc2[N+](=O)[O-])n1	23.1µM	n	n	n	n
c1cnc(-c2noc(CN3CCN(C4C5CC6CC(C5)CC4C6)CC3)n2)cn1 (centres undefined)	n	n	n	n	n
O=C(CSc1nnc(CN2CCOCC2)n1-c1ccc(Cl)cc1)Nc1ccc2c(c1)OCO2	10µM	n	n	n	n
O=C(c1cc(-c2ccncc2)nc2ccc(Cl)cc12)N1CCN(Cc2ccc3c(c2)OCO3)CC1	u	n	u	15µM	n
O=C(c1cccs1)N1CCC(c2nc(-c3ccc(S(=O)(=O)N4CCOCC4)cc3)no2)CC1	5.8µM	16µM	n	u	n
OCC1(Cc2ccc(Cl)cc2)CCN(Cc2ccccc2F)CC1	n	u	n	n	n
CCOC(=O)c1c(-c2ccccc2)oc2ccc(OCc3cccc(Br)c3)cc12	n	n	x	x	x
Cc1csc2c(N3CCN(C(=O)c4ccc(C(C)(C)C)cc4)CC3)ncnc12	u	n	n	15µM	u
CC1=C(C(=O)N2CCN(c3cccc(Cl)c3)CC2)C2(CCCCC2)OC1=O	n	n	x	x	x
O=C(N/N=C/c1ccc(O)cc1O)c1ccc(CN2C(=O)c3cccc4cccc2c34)cc1	u	u	u	2.9µM	u
Cc1ccc(OCCNC(=O)CNC(=O)c2ccc(C)cc2)cc1	n	n	n	n	n
COc1cc2c(cc1OC)C(c1cccc(Cl)c1)CC(=O)N2 (centres undefined)	n	n	n[9.22 µM]	n	n
C=CCn1c(SCC(=O)NCC)nc2sc3c(c2c1=O)CCC3	n	n	n	n	n
CCc1ccccc1NC(=O)Cn1nnc(C(=O)NCc2cccs2)c1N	n	9.2µM!	3.26µM	n	u
CN(C)CCc1c[nH]c2ccc(CS(=O)(=O)N3CCCC3)cc12	x	x	n	x	n
CC(C)Nc1cc(N2CCN(C3CCCCC3)CC2)c2noc3c2c1C(=O)c1ccccc1-3	n	n	x	x	x
CC(=O)Nc1ccc(S(=O)(=O)N2CCc3cc4c(cc3C2)OCCCO4)cc1	n	n	n	u	n
Cc1ncoc1C(=O)Nc1ccc(Oc2ccccc2)cc1	18µM	n	n	u	n
O=C(Nc1ccc(Oc2ccc(NC(=O)Nc3ccc([N+](=O)[O-])cc3)cc2)cc1)Nc1ccc([N+](=O)[O-])cc1	u	18µM	n	n	n
c1cnc2nc3c4ccccc4c4ccccc4c3nc2c1	n	n	23µM	x	10µM
O=S1(=O)CC(N2CCSCC2)CN1Cc1cn(Cc2ccc(C(F)(F)F)cc2)nn1 (centres undefined)	n	n	x	x	x
